The list is not random: actives were taken first. Their share in the collection is about 2.1%.
EWS-Fli block: blocks EWS/Fli oncoprotein-driven transcription; A673 NR0B1-luciferase reporter, viability-normalised; inhibition, % at 12.6 µM; 350,000 tested, 0.67% active; AID 651661;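 active means mean inhibition of at least 50% after viability correction, with every replicate also passing that limit; inconclusive means mean reaches 50% but only one of two replicates passes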;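 further: firefly luciferase signal divided by Alamar Blue viability fluorescence both relative to DMSO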
HIF-2a block: blocks HIF-2a reporter activity; inhibition, % at 18.8 µM; AID 624352; 786-0 RCC cells HIF-2a reporter, luciferase luminescence, overnight; 360,000 tested, 0.72% active;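 active means inhibition of the luminescence signal of 40% or more relative to plate controls, in a single-dose primary screen at 18.75 µM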
PAX8 inh HTS: PAX8 transcriptional activity inhibition; 360,000 tested, 1.2% active; RMG-I TPO-luciferase reporter, SteadyGlo, 24 h; inhibition, % at 12.6 µM;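 active means mean replicate inhibition at least 60% with every replicate also reaching 60%; inconclusive means only one of the two criteria is met; inactive means mean below 60% and not all replicates reaching 60%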;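 further: luciferase light reporting Pax8 driven TPO promoter activity; plate controls were median of neutral control wells for no effect and mitoxantrone controls for full effect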
CF NFkB inh: cystic fibrosis NF-kB activation inhibition. KKLEB NF-kB-GFP reporter, PAF-induced, GFP fluorescence overnight. inhibition, % at 5 µM. 360,000 tested, 0.86% active. AID 588850;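 active means at least 50% inhibition at 5 µM, scaled per plate between neutral and stimulator controls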;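 further: PAF is a Pseudomonas aeruginosa culture filtrate used as stimulus; plate controls were PAF-stimulated DMSO wells for no effect and unstimulated DMSO wells for full effect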
KKLEB cytotox: CF airway cell cytotoxicity counter-screen; KKLEB CF airway cells viability, ATPlite luminescence, overnight; active compounds read low; cells stimulated with P. aeruginosa culture filtrate; activity change (cytotoxicity), % at 5 µM; 360,000 tested, 0.36% active;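 active means corrected activity change at or below -50% at 5 µM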
Mdm2 MdmX conf: Mdm2/MdmX (human) interaction inhibition, confirmed | shares compounds with HIF-2a block | SaOS-2 split-luciferase Mdm2/MdmX complementation, luminescence | inhibition, % at 8 µM | 740 tested, 99% active;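 active means mean inhibition of the luminescence signal across two replicates at or above 26 percent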
Target sequence (O15151 whole entry, looked up): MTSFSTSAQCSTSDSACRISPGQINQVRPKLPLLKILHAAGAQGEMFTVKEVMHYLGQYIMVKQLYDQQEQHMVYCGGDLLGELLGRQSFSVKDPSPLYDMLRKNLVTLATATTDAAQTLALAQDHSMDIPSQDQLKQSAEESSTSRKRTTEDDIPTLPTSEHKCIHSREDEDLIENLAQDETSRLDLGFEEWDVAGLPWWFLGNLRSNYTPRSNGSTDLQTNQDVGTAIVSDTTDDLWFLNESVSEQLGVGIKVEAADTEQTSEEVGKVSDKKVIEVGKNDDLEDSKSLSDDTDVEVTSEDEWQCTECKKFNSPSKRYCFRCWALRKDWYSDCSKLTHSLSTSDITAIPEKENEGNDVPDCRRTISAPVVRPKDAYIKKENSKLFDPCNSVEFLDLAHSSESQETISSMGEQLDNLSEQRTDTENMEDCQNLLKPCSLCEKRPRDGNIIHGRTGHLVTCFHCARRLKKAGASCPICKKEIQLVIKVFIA
Target sequence (Q00987 whole entry, looked up): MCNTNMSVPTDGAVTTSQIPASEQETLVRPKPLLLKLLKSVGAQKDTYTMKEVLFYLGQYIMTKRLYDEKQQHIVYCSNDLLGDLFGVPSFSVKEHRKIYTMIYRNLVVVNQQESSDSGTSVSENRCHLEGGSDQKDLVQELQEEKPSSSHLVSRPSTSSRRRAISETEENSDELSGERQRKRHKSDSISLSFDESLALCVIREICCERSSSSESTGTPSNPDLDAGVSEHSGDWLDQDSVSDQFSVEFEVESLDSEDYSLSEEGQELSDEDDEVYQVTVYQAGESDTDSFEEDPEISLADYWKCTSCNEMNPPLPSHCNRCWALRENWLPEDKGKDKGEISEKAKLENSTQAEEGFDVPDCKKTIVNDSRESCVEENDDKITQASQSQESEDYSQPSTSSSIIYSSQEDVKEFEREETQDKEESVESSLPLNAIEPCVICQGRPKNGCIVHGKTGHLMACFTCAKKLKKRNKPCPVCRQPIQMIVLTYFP
HIF-2a conf: confirmation of HIF-2a inhibitors. shares compounds with HIF-2a block. 1,800 tested, 56% active. 786-0 RCC cells, HIF-2a luciferase reporter luminescence, overnight. inhibition, % at 18.8 µM;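 active means mean inhibition across four replicates of at least 40 percent at the single tested concentration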
HIF-1a counter: HIF-1a inhibition counter-screen for HIF-2a hits; shares compounds with HIF-2a block; AID 651589; 1,800 tested, 72% active; inhibition, % at 18.8 µM; MiaPaCa-2 HIF-1a luciferase reporter, desferoxamine, overnight;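 active means mean inhibition of the reporter signal across four replicates at the single tested dose of 50% or more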
Starred values were filed as active, the others as inactive; ? = inconclusive; · = not tested or not shown.

SMILES	EWS-Fli block	HIF-2a block	PAX8 inh HTS	CF NFkB inh	KKLEB cytotox	HIF-2a conf	HIF-1a counter	others
Cn1ccc2c(N3c4ccccc4CCc4ccccc43)cc3c(c21)C1CCC3C1 (stereo not given)	-1	-29	13	8	-4	·	·
CS(=O)(=O)N1[C@H](CO)[C@@H](c2ccc(-c3ccccc3F)cc2)[C@@H]1C#N	-33	·	1	·	·	·	·
CCOC(=O)C(CC)(CC)C(=O)/C=C/c1cccc(Br)c1	·	87*	·	24	1	69*	104*
Cc1ccc(/C=N/Nc2cc(C)nc(NCc3ccccc3)n2)cc1	1	-37	12	4	-2	·	·
COc1ccc(Cn2c(SCc3cc(C)ccc3C)nc3cc(OC)c(OC)cc3c2=N)cc1	·	95*	·	25	-44	2	107*	Mdm2 MdmX conf=103*
O=C(Cn1ncc(Cl)c(Cl)c1=O)N1CCOCC1	48	84*	26	48	-10	-26	106*
NC(N)=N/N=C/c1ccc(OCc2ccccc2Cl)cc1	58*	93*	·	3	-18	-16	106*
O=[N+]([O-])c1cc(S(=O)(=O)N2CCCCCC2)ccc1F	25	94*	31	51*	-26	87*	105*
CCOc1ccc(C(=O)/C=C/c2cc(OC)c(OC)c(OC)c2)cc1	48	66*	51	5	-25	53*	103*
COc1ccc(C(=O)/C=C/C(=O)N(Cc2ccccc2)C(C(=O)NC2CCCCC2)c2ccncc2)c(O)c1 (stereo not given)	2	40*	37	15	-14	5	48
O=C(NCCc1ccccc1)c1ccc2c(c1)OCCCO2	89*	92*	110*	3	-52*	·	·	Mdm2 MdmX conf=99*
O=C(Nc1ccc2nc3n(c(=O)c2c1)CCCC3)c1cccc([N+](=O)[O-])c1	·	-196	-23	-9	11	·	·
O=C(Nc1ccc(OCc2ccccc2Cl)cc1)c1cccnc1	?	48*	-21	7	-3	83*	89*
COc1ccc2c3c([nH]c2c1)[C@H](CO)N(C(=O)Cc1ccccc1)CC31CN(C)C1	-22	·	0	·	·	·	·
NC(c1csc(Nc2nncc3ccccc23)n1)C1CCCCC1 (stereo not given)	17	68*	-17	8	-21	-6	106*
Cc1ccc(S(=O)(=O)N(C)C[C@H]2OCc3cnnn3CCCC(=O)N([C@H](C)CO)C[C@@H]2C)cc1	-17	·	6	·	·	·	·
Cc1noc(C)c1S(=O)(=O)Nc1ccc2c(c1)C(=O)N([C@H](C)CO)C[C@H](C)[C@H](CN(C)C(=O)CCC(F)(F)F)OCCCC[C@@H](C)O2	8	·	3	·	·	·	·
O=C(/C=C/c1ccc(Cl)cc1Cl)N(Cc1ccccc1)C1CCS(=O)(=O)C1 (stereo not given)	·	-5	16	-2	-11	·	·
Oc1ccc(Nc2nc(N3CCCC3)c3ccccc3n2)cc1	·	46*	·	-65	-4	35	104*
C[C@@H]1CN([C@H](C)CO)C(=O)c2cc(NS(=O)(=O)c3cccs3)ccc2O[C@@H]1CN(C)Cc1ccc(C(=O)Nc2ccccc2N)cc1	-18	·	42	·	·	·	·
O=C1C=C(Nc2ccccc2C(=O)O)c2ccccc2C1=O	-32	-26	18	-6	4	·	·
Cc1ccc(S(=O)(=O)ON2C(=O)c3ccccc3C2=O)c(C)c1	·	72*	-2	19	-3	59*	-1
C[C@H]1CN([C@@H](C)CO)S(=O)(=O)c2ccc(-c3ccccc3F)cc2O[C@H]1CN(C)Cc1ccncc1	23	·	·	·	·	·	·
Cc1nc2cc(-c3cccc(F)c3)nn2c(C)c1CCC(=O)NC(C)CCc1ccco1 (stereo not given)	·	73*	·	10	-13	82*	72*
COc1ccccc1-c1cc(C(F)(F)F)nc(S(=O)(=O)CCCC(=O)N2CCOCC2)n1	·	83*	·	90*	-79*	48*	104*
SMILES	EWS-Fli block	HIF-2a block	PAX8 inh HTS	CF NFkB inh	KKLEB cytotox	HIF-2a conf	HIF-1a counter	others
O=C(CCl)Nc1cccc(-c2cnc3ccccc3n2)c1	·	-27	-78	88*	-64*	·	·	Mdm2 MdmX conf=102*
COc1ccc(S(=O)(=O)Nc2cccc3c2O[C@H](CN(C)S(=O)(=O)c2ccccc2)[C@@H](C)CN([C@@H](C)CO)C3=O)cc1	-2	·	-1	·	·	·	·
COc1ccc(C(=O)Nn2c(SCC(=O)N3CCC(C)CC3)nc3ccccc3c2=O)cc1	·	51*	47	-8	1	67*	78*
CO[C@@H]1CN(C)C(=O)c2ccc(NC(=O)C3CC3)cc2OC[C@@H](C)N(CC2CCOCC2)C[C@@H]1C	4	·	·	·	·	·	·
CCCCc1c(-c2ccccc2OC)ncn1Cc1ccccc1	13	·	24	·	·	·	·
Cc1ccc2c(c1)Oc1ccc(NC(=O)CCl)cc1C(=O)N2	·	77*	58	87*	-73*	72*	103*	Mdm2 MdmX conf=103*
CCCCn1c(NC(=S)Nc2ccccc2)nc2ccccc21	·	42*	·	-1	5	-10	50*
Cc1cccc(C(=O)Nc2ccc(C(=O)/C=C/c3ccncc3)cc2)c1	71*	88*	23	24	5	-77	105*
CC1CCC(C(C)C)C(OC(=O)Cn2c(-c3ccc(Cl)cc3)[n+](C)c3ccccc32)C1 (stereo not given)	23	-65	96*	56*	-58*	·	·	Mdm2 MdmX conf=100*
Cc1ccc(/C=C2\C(=O)ON=C2c2ccccc2)o1	4	6	1	11	-13	·	·
COCCn1c(C)cc(C(=O)COC(=O)c2n[nH]c3ccccc23)c1C	·	47*	14	10	-59*	45*	31
Cc1cc(C)n(S(=O)(=O)/C=C/c2ccccc2)n1	·	23	·	9	7	·	·	Mdm2 MdmX conf=93*
COc1cc(C(=O)NC(=S)NNC(=O)c2ccc3c(c2)OCO3)cc(OC)c1OC	21	13	-1	-3	7	·	·
O=C(O)C[C@@H]1C[C@H]2c3cc(NC(=O)Nc4ccc(C(F)(F)F)cc4)ccc3O[C@H]2[C@H](CO)O1	-2	·	-1	·	·	·	·
Cc1noc(C)c1NC(=O)Nc1ccc2c(c1)C(=O)N([C@@H](C)CO)C[C@@H](C)[C@H](CN(C)CC1CCCCC1)OCCCC[C@H](C)O2	-2	·	·	·	·	·	·
O=C(Nc1ccc2nc3n(c(=O)c2c1)CCCC3)c1cc([N+](=O)[O-])ccc1F	·	48*	·	48	-22	25	105*	Mdm2 MdmX conf=103*
CC(=O)Nc1ccc(NC(=O)c2sc3nc4n(c(=O)c3c2C)CCCCC4)cc1	0	80*	20	-3	-4	90*	90*
